We go through six compounds from the supplement of paper PMC9694430.

Holding throughout (assay): thermal shift delta Tm vs DMSO control; higher = stronger stabilization (binding)
Holding throughout (conditions): 12.5 µM; protein concentration 2 µM

Assay [1] concerns LOC_OS02G45750-cb003. In a few lines:
(§1)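 Heating from 25°C to 95°C at 0.05°C/s, fluorescence was recorded for 19.5 μl wells of 2 μM E. coli-expressed, purified rice kinase domain in 100 mM potassium phosphate pH 7.5, 150 mM NaCl, 10% glycerol and 5 × SYPRO Orange with compound in DMSO. Boltzmann fits gave melting temperatures for this differential scanning fluorimetry assay. The shift reported is the mean of three replicates against the DMSO-only protein.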

Assay [2] has as its system LOC_OS02G54510-cb004. In a few lines:
as §1

Assay [3] deals with LOC_OS03G04050-cb001. The procedure, abridged: as §1
The test system of assay [4] is LOC_OS03G12390-cb001. In a few lines: as §1
For assay [5], the system named is LOC_OS03G27990-cb004. The procedure, abridged:
as §1

In assay [6] the test system is LOC_OS03G50450-cb001. In a few lines: as §1
Assay [7] has as its system LOC_OS03G50810-cb003. The procedure, abridged:
as §1

The test system of assay [8] is LOC_OS04G35114-cb001. The procedure, abridged: as §1
For assay [9], the system named is T1, LOC_OS04G38480-cb003.
T1 sequence (whole entry): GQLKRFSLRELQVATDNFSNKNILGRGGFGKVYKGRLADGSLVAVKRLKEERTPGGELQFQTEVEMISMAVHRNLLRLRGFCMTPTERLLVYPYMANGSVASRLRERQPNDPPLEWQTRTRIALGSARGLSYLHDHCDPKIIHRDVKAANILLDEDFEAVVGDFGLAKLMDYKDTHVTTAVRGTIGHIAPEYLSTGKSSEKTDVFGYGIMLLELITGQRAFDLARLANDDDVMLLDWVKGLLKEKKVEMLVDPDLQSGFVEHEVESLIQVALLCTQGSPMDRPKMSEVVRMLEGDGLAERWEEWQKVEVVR
The procedure, abridged:
as §1

Assay [10] deals with T2, LOC_OS04G41100-cb001.
T2 sequence (whole entry): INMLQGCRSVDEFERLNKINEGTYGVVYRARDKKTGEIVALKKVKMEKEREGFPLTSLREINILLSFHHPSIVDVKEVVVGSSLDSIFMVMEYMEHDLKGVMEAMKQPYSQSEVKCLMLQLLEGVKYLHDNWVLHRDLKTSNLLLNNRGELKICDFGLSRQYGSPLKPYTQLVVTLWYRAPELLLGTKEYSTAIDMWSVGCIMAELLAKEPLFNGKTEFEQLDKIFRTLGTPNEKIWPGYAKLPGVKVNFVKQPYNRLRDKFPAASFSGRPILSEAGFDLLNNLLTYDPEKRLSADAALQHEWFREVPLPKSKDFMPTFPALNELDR
The procedure, abridged:
as §1

Assay [11] deals with LOC_OS04G57630-cb004. The procedure, abridged: as §1
For assay [12], the system named is LOC_OS05G07850-cb002. The procedure, abridged:
as §1

Assay [13] has as its system LOC_OS05G16824-cb004. In a few lines: as §1
For assay [14], the system named is LOC_OS05G28520-cb001. The procedure, abridged: as §1
Assay [15] concerns LOC_OS05G30820-cb001. In a few lines: as §1
Assay [16] deals with LOC_OS05G43570-cb004. In a few lines:
as §1

The test system of assay [17] is LOC_OS06G16330-cb003. In a few lines:
as §1

The test system of assay [18] is T3, LOC_OS06G22820-cb001.
T3 sequence (whole entry): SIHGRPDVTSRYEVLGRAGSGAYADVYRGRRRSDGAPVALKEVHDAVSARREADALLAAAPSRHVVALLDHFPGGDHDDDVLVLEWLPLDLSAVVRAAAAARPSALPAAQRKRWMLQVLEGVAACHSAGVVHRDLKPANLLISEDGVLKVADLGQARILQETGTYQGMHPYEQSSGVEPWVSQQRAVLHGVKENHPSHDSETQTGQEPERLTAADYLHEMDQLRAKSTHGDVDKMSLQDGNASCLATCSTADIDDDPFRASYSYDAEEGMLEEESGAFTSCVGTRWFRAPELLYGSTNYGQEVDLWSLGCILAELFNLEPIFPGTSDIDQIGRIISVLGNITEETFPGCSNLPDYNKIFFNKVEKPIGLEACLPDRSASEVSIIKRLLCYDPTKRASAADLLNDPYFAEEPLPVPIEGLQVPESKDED
In a few lines:
as §1

Assay [19] concerns LOC_OS07G06570-cb004. In a few lines: as §1
Assay [20] deals with LOC_OS07G07230-cb001. In a few lines:
as §1
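Also: purified Escherichia coli-expressed rice kinase domain construct.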

Chain of LOC_OS06G16330-cb003 (as listed by the source): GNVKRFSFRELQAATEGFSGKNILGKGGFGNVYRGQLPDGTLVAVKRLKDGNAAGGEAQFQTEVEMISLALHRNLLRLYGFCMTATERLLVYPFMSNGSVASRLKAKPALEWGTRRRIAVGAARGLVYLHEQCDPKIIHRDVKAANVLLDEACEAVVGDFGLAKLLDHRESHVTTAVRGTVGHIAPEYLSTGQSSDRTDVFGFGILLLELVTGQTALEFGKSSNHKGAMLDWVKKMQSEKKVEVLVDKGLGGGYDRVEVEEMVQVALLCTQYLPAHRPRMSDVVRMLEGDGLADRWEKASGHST

On to `CC(C)=CC[C@@H](O)C1=CC(=O)c2c(O)ccc(O)c2C1=O` [Shikonin], for which the “thermal shift delta Tm” value was 0 °C in assay [1]; -0.56 °C in [2]; 0.62 °C in [3]; -4.26 °C in assay [4]; -2.32 °C in assay [5]; -1.22 °C in assay [6]. Besides, the “thermal shift delta Tm” value is 0 °C in assay [7]; 3.21 °C in assay [8]; -2.82 °C in [9]; -0.35 °C in assay [10]; -1.93 °C in assay [11]; -1.47 °C in assay [12]. For the same compound, the “thermal shift delta Tm” value in assay [13] is -0.18 °C; in [14] it was 1.58 °C; in assay [15], 0.18 °C; in assay [16], 0.09 °C; in assay [17], -1.68 °C; in assay [18], -0.26 °C. Moreover, the “thermal shift delta Tm” value in [19] was found to be 7.3 °C; in assay [20] it was 0.21 °C.

As for `CCNC(=O)Nc1ccc(-c2nc(N3CCOC[C@@H]3C)c3c(n2)C(C)(C)S(=O)(=O)C3)cc1`, the “thermal shift delta Tm” value is 0.42 °C in [1]; 0.08 °C in [2]; 0.36 °C in assay [3]; 0.06 °C in [4]; 0.16 °C in assay [5]; 0.41 °C in assay [6]. Besides, the “thermal shift delta Tm” value in assay [7] was 0.16 °C; in [8], 0.29 °C; in assay [9], 1.39 °C; in assay [10] it was 0.2 °C; in assay [11] it was -0.03 °C; in assay [12], 1.34 °C. Also, the “thermal shift delta Tm” value in [13] is 0.19 °C; in assay [14], 0.25 °C; in assay [15], 0.2 °C; in assay [16], 0.77 °C; in assay [17] it was -0.15 °C; in [18] it was 0.67 °C. The results for the “thermal shift delta Tm” value in assay [19] and in [20] were 1.9 °C and 0.66 °C, respectively.

Take `C[C@H]1CNC(=O)c2cnn3ccc(nc23)N[C@H](C)c2cc(F)ccc2O1`: the “thermal shift delta Tm” value came out at 3.54 °C in assay [1]; 6.11 °C in assay [2]; 0.53 °C in assay [3]; 0.55 °C in [4]; 0.55 °C in [5]; 0.87 °C in assay [6]. For the same compound, the “thermal shift delta Tm” value was determined as 2.52 °C in assay [7]; 2.45 °C in assay [8]; 3.37 °C in [9]; 0.09 °C in [10]; 1.68 °C in assay [11]; 10.8 °C in [12]. Moreover, the “thermal shift delta Tm” value in [13] was 12.5 °C; in [14], 0.06 °C; in assay [15], 0.11 °C; in [16], 0.56 °C; in assay [17], 9.31 °C; in assay [18], -0.23 °C. For the same compound, the “thermal shift delta Tm” value in assay [19] came to 1.57 °C; in assay [20], 0.8 °C.

For `CCc1cc(Nc2nccc(-c3c(-c4ccc(OC)c(C(=O)Nc5c(F)cccc5F)c4)nc4ccccn34)n2)c(OC)cc1N1CCC(N2CCN(S(C)(=O)=O)CC2)CC1`, the “thermal shift delta Tm” value is -0.02 °C in assay [1]; 0.08 °C in assay [2]; 0.66 °C in assay [3]; 0.08 °C in assay [4]; 0.49 °C in [5]; 0.27 °C in assay [6]. Further, the “thermal shift delta Tm” value in assay [7] was 0.2 °C; in assay [8] it was 0.36 °C; in assay [9] it was 0.7 °C; in assay [10], 0.67 °C; in [11], -0.18 °C; in assay [12] it was 0.07 °C. For the same compound, the “thermal shift delta Tm” value in [13] is -0.08 °C; in [14], 1.11 °C; in [15], 0.41 °C; in assay [16], 0.31 °C; in assay [17], -0.08 °C; in [18] it was 0.94 °C. For the same compound, the results for the “thermal shift delta Tm” value in [19] and in assay [20] were 0.75 °C and 0.69 °C, respectively.

Take `CCNC(=O)Nc1ccc(-c2nc3c(c(N4CCOC[C@@H]4C)n2)CCN(C2COC2)C3)cc1`: the “thermal shift delta Tm” value in [1] was 1.07 °C; in [2], 0.26 °C; in [3] it was 0.61 °C; in [4] it was -0.06 °C; in assay [5] it was 0.78 °C; in [6], 0.68 °C. Further, the “thermal shift delta Tm” value is 0.23 °C in assay [7]; 0.56 °C in [8]; -0.03 °C in [9]; 0.46 °C in assay [10]; 0.05 °C in [11]; 0.56 °C in assay [12]. In addition, the “thermal shift delta Tm” value is -1.52 °C in [13]; 0 °C in assay [14]; 0.54 °C in assay [15]; 0.3 °C in [16]; 0.18 °C in [17]; 0.27 °C in assay [18]. For the same compound, the entries for the “thermal shift delta Tm” value in assay [19] and in assay [20] were 1.06 °C and 0.66 °C, respectively.

For `Cc1ccc(-n2nc(C(C)(C)C)cc2NC(=O)NCc2cc(F)ccc2Oc2ccc3c(cnn3CCO)c2)cc1` [Pexmetinib (ARRY-614)], the “thermal shift delta Tm” value came out at 0.81 °C in assay [1]; 2.56 °C in assay [2]; 0.65 °C in [3]; 1.05 °C in assay [4]; 0.31 °C in assay [5]; 0.02 °C in [6]. Also, the “thermal shift delta Tm” value in assay [7] worked out at 0.36 °C; in assay [8] it was 0.41 °C; in assay [9] it was 1.51 °C; in assay [10] it was 1.43 °C; in [11] it was 5.61 °C; in assay [12], 7.46 °C. The “thermal shift delta Tm” value in assay [13] was -1.5 °C; in assay [14], 0.41 °C; in assay [15] it was 0.66 °C; in [16], 0.54 °C; in assay [17] it was 3.89 °C; in assay [18], 0.91 °C. In addition, the figures for the “thermal shift delta Tm” value in assay [19] and in [20] were 0.14 °C and -0.6 °C, respectively.
